Measured values: PubChem BioAssay (NCI)
This is part of a sample that, as a whole, favours compounds with a hit. Of some 79,000 tested, about 15% had one in any assay. A number with no mark means an inactive call. The source made the active and inactive calls. Cut-off read from the data, not from the text of the source: active = growth inhibition above about 70%; inactive = the rest.

experiment: NCI Yeast Anticancer Drug Screen. Data for the mlh1 rad18 strain (AID 175); conditions: S. cerevisiae mlh1 rad18 strain growth inhibition; at 50.0 µM; active compounds read high
Summary of the method: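 Read-out is yeast growth inhibition, calculated against vehicle-only controls. The compound was applied to a strain engineered with DNA damage repair alterations.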

Row | SMILES | growth inhibition
1 | O=C1C=C/C(=N/c2ccc(O)o2)c2ccccc21 | 60%
2 | N#CCCCNc1ccccc1 | -20.6%
3 | Cc1cccc(C(C)(C)C)c1NC(=O)C(=O)C(C(=O)/C=C\c1ccccc1)C1OC(=O)c2ccccc21 (configuration not stated) | 6.1%
4 | CC1(C)OCC(Cc2ccc3c(c2)OCO3)CO1 | 2.25%
5 | CCOC(=O)N1CC(C)N(C(=O)OCC)CC1C (configuration not stated) | 8.5%
6 | CCc1ccc(NC(=O)CCC(=O)O)cc1 | -16.9%
7 | Cc1ccc(N=Nc2c(N)ccc3ccccc23)cc1 | 86.5% (active)
8 | CC(C)C1OCC(CO)([N+](=O)[O-])CO1 (configuration not stated) | -6.15%
9 | Cc1c(-c2ccc3c(c2)COC3)sc(N)c1C#N | -5.4%
10 | COc1cc2c(OC)cc1CSCc1sc(C)c(c1Br)CSC2 | 14.8%
11 | CC(C)c1ccc(OC(=O)Nc2c(Cl)cccc2Cl)cc1 | -3.65%
12 | COc1ccc(NC(=O)COc2ccc(Cl)cc2Cl)cc1 | 19.6%
13 | Cc1ccccc1C(=O)OCC(=O)c1ccc(-c2ccccc2)cc1 | -20.7%
14 | Nc1n[n+](-c2ccc(Cl)cc2)no1 | 91.7% (active)
15 | CCOC(=O)c1c(-c2ccc([N+](=O)[O-])cc2)c(/C=N\O)n(-c2ccccc2)c1C | 20%
16 | CCCOC(=O)NC(C)C(=O)NC(CCC(=O)NC(CCCC(N)C(=O)O)C(=O)NC(C)C(=O)O)C(=O)O (configuration not stated) | -10.8%
17 | COc1ccc(-c2cc(-c3ccc(Cl)cc3)on2)cc1 | -11.4%
